Data reported in paper PMC7862700, “An all-to-all approach to the identification of sequence-specific readers for epigenetic DNA modifications on cytosine”.

What was measured:
Assay in all cases: DAPPL (digital affinity profiling via proximity ligation, sequencing); 10 mM Tris-HCl pH 7.5, 50 mM NaCl, 1 mM DTT, 4% glycerol, room temperature, 30 min; GST-TFs on glutathione beads, 16-mer random dsDNA library, 0.1% formaldehyde crosslink after washing; high values mean tight binding
Conditions in all cases: protein: recombinant; tags: N-terminal GST; dsDNA, one strand shown
[1] = molecular target: T1, FLI1 (Homo sapiens, UniProt Q01543 1-452)
T1 sequence: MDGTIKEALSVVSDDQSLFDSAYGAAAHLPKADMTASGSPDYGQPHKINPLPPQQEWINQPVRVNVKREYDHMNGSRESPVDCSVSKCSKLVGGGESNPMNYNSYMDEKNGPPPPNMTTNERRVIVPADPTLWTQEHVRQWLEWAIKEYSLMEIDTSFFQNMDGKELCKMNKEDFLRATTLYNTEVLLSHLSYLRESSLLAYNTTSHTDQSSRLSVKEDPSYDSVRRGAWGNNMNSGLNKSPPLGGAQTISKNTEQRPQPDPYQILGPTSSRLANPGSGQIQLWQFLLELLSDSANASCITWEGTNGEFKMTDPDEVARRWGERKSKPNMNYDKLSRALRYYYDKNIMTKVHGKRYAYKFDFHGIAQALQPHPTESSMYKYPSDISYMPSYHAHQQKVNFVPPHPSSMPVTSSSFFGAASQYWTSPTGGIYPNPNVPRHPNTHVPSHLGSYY
Procedure, shortened: (§1)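 Beads coated with glutathione captured GST-fused human transcription factors that had been expressed in yeast, and the factors were then given DNA barcodes and pooled with a tag-only sample. The pools were incubated with 200 nmole of a random double-stranded 16-mer DNA library in Tris/NaCl/DTT/glycerol buffer for 30 min at room temperature, washed, crosslinked with 0.1% formaldehyde and proximity-ligated with BsaI/T4 ligase at 37 °C for 1 h. PCR amplification and Illumina NextSeq500 sequencing came last. Binding signal is each hexamer's read frequency for a factor divided by its frequency for the tag-only sample.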

[2] = molecular target: T2, ELK1 (Homo sapiens, UniProt P19419 1-428)
T2 sequence: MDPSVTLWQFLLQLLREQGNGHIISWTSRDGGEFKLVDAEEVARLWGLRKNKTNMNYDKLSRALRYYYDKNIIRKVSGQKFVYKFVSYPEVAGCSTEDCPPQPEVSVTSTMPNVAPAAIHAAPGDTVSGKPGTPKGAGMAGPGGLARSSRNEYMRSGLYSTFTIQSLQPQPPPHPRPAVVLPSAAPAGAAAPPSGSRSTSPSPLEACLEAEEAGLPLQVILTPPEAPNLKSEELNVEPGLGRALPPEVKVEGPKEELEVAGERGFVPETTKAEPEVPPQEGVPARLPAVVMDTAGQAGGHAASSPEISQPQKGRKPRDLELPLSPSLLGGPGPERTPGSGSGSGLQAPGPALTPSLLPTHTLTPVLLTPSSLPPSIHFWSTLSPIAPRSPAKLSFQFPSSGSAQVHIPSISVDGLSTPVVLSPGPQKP
Procedure, shortened: as §1

[3] = molecular target: T3, GABPA (Homo sapiens, UniProt Q06546 1-454)
T3 sequence: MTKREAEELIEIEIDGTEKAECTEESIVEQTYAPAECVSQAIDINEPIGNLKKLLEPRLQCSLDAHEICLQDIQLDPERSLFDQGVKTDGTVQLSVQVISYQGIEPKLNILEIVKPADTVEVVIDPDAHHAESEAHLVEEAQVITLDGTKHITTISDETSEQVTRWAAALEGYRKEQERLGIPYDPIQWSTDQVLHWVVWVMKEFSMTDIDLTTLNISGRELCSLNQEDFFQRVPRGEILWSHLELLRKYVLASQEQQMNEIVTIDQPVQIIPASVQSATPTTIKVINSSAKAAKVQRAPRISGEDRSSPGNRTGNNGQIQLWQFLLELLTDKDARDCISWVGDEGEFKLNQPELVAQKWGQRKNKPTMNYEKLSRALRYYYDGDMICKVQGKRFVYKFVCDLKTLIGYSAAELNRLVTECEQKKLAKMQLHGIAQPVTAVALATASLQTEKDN
Procedure, shortened: as §1

[4] = molecular target: T4, ERG (Homo sapiens, UniProt P11308 1-479)
T4 sequence: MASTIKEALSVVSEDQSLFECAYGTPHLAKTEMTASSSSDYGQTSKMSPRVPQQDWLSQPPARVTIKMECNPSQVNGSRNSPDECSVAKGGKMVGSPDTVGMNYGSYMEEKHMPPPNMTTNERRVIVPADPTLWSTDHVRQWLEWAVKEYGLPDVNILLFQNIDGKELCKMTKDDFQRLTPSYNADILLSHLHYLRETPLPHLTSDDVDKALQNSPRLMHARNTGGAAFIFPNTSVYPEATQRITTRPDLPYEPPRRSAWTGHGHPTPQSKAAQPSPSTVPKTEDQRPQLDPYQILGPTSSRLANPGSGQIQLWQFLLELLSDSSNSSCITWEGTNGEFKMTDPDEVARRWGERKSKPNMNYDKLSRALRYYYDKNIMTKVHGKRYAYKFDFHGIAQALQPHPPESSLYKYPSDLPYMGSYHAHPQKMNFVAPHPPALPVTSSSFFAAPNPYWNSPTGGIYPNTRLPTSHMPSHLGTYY
Procedure, shortened: as §1

[5] = molecular target: ELF1 (Homo sapiens, UniProt P32519 1-619)
Sequence of ELF1 (P32519 whole entry): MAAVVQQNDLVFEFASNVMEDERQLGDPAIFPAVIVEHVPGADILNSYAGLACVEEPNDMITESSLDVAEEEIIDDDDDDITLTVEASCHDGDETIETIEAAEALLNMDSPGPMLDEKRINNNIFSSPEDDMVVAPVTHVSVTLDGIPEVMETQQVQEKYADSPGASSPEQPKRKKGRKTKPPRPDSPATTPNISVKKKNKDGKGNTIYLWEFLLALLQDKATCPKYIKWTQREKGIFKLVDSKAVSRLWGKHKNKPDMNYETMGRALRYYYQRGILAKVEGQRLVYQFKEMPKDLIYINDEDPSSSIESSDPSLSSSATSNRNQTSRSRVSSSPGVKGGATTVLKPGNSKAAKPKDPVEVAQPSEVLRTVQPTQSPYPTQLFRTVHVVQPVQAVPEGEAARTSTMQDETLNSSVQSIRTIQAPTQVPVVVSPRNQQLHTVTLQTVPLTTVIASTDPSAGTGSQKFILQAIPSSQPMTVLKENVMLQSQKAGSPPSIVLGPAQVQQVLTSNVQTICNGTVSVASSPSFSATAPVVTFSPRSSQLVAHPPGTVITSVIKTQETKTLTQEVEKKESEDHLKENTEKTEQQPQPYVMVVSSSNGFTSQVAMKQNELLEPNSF
Procedure, shortened: as §1

[6] = molecular target: T5, EHF (Homo sapiens, UniProt Q9NZC4 1-300)
T5 sequence: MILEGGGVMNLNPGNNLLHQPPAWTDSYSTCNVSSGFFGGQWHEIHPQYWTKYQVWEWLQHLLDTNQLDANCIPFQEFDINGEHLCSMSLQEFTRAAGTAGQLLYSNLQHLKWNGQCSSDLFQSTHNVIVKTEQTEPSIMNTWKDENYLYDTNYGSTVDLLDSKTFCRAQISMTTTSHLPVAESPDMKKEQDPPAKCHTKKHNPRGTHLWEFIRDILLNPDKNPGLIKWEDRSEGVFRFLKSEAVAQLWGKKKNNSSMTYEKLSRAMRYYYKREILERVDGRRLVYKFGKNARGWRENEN
Procedure, shortened: as §1

[7] = molecular target: SPI1 (Homo sapiens, UniProt P17947 1-270)
Procedure, shortened: as §1

[8] = molecular target: SPIB (Homo sapiens, UniProt Q01892 1-262)
Sequence of SPIB (Q01892 whole entry): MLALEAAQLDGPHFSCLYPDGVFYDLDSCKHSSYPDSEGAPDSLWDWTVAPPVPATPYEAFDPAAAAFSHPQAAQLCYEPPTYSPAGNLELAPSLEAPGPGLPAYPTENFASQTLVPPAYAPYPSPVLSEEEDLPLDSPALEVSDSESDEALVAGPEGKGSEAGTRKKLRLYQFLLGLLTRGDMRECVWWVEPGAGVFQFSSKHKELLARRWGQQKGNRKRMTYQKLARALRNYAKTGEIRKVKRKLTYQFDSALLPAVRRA
Procedure, shortened: as §1

[9] = molecular target: T6, ELK3 (Homo sapiens, UniProt P41970 1-407)
T6 sequence: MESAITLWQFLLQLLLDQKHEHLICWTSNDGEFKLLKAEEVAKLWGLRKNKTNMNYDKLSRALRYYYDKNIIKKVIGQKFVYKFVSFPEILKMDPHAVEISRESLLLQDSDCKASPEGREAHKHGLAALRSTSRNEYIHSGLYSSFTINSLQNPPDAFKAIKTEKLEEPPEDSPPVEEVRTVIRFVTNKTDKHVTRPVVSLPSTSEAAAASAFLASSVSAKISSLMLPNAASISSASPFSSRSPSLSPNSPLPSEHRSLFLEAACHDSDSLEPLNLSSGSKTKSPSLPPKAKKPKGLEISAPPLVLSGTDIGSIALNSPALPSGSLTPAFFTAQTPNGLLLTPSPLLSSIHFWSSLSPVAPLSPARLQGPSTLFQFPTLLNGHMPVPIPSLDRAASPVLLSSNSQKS
Procedure, shortened: as §1

Sequence | binding signal [1] | binding signal [2] | binding signal [3] | binding signal [4] | binding signal [5] | binding signal [6] | binding signal [7] | binding signal [8] | binding signal [9]
TATGTA | 1.32 fold enrichment (6-mer frequency, TF over GST control) | 1.25 fold enrichment (6-mer frequency, TF over GST control) | 1.29 fold enrichment (6-mer frequency, TF over GST control) | 1.2 fold enrichment (6-mer frequency, TF over GST control) | 1.29 fold enrichment (6-mer frequency, TF over GST control) | 1.23 fold enrichment (6-mer frequency, TF over GST control) | 1.3 fold enrichment (6-mer frequency, TF over GST control) | 1.31 fold enrichment (6-mer frequency, TF over GST control) | 1.17 fold enrichment (6-mer frequency, TF over GST control)
TAATAG | 1.24 fold enrichment (6-mer frequency, TF over GST control) | 1.15 fold enrichment (6-mer frequency, TF over GST control) | 1.09 fold enrichment (6-mer frequency, TF over GST control) | 1.11 fold enrichment (6-mer frequency, TF over GST control) | 1.2 fold enrichment (6-mer frequency, TF over GST control) | 1.25 fold enrichment (6-mer frequency, TF over GST control) | 1.2 fold enrichment (6-mer frequency, TF over GST control) | 1.29 fold enrichment (6-mer frequency, TF over GST control) | 1.06 fold enrichment (6-mer frequency, TF over GST control)
CTCTCG | 1.42 fold enrichment (6-mer frequency, TF over GST control) | 1.34 fold enrichment (6-mer frequency, TF over GST control) | 1.37 fold enrichment (6-mer frequency, TF over GST control) | 1.44 fold enrichment (6-mer frequency, TF over GST control) | 1.49 fold enrichment (6-mer frequency, TF over GST control) | 1.31 fold enrichment (6-mer frequency, TF over GST control) | 1.45 fold enrichment (6-mer frequency, TF over GST control) | 1.37 fold enrichment (6-mer frequency, TF over GST control) | 1.47 fold enrichment (6-mer frequency, TF over GST control)
CTGGTA | 1.3 fold enrichment (6-mer frequency, TF over GST control) | 1.34 fold enrichment (6-mer frequency, TF over GST control) | 1.29 fold enrichment (6-mer frequency, TF over GST control) | 1.4 fold enrichment (6-mer frequency, TF over GST control) | 1.38 fold enrichment (6-mer frequency, TF over GST control) | 1.4 fold enrichment (6-mer frequency, TF over GST control) | 1.33 fold enrichment (6-mer frequency, TF over GST control) | 1.4 fold enrichment (6-mer frequency, TF over GST control) | 1.35 fold enrichment (6-mer frequency, TF over GST control)
AAACAC | 1.25 fold enrichment (6-mer frequency, TF over GST control) | 1.33 fold enrichment (6-mer frequency, TF over GST control) | 1.24 fold enrichment (6-mer frequency, TF over GST control) | 1.33 fold enrichment (6-mer frequency, TF over GST control) | 1.31 fold enrichment (6-mer frequency, TF over GST control) | 1.35 fold enrichment (6-mer frequency, TF over GST control) | 1.3 fold enrichment (6-mer frequency, TF over GST control) | 1.27 fold enrichment (6-mer frequency, TF over GST control) | 1.24 fold enrichment (6-mer frequency, TF over GST control)
TAACAA | 1.22 fold enrichment (6-mer frequency, TF over GST control) | 1.22 fold enrichment (6-mer frequency, TF over GST control) | 1.14 fold enrichment (6-mer frequency, TF over GST control) | 1.18 fold enrichment (6-mer frequency, TF over GST control) | 1.2 fold enrichment (6-mer frequency, TF over GST control) | 1.19 fold enrichment (6-mer frequency, TF over GST control) | 1.14 fold enrichment (6-mer frequency, TF over GST control) | 1.13 fold enrichment (6-mer frequency, TF over GST control) | 1.34 fold enrichment (6-mer frequency, TF over GST control)
CTAACT | 1.36 fold enrichment (6-mer frequency, TF over GST control) | 1.35 fold enrichment (6-mer frequency, TF over GST control) | 1.36 fold enrichment (6-mer frequency, TF over GST control) | 1.37 fold enrichment (6-mer frequency, TF over GST control) | 1.37 fold enrichment (6-mer frequency, TF over GST control) | 1.25 fold enrichment (6-mer frequency, TF over GST control) | 1.36 fold enrichment (6-mer frequency, TF over GST control) | 1.35 fold enrichment (6-mer frequency, TF over GST control) | 1.29 fold enrichment (6-mer frequency, TF over GST control)
GCACTA | 1.18 fold enrichment (6-mer frequency, TF over GST control) | 1.2 fold enrichment (6-mer frequency, TF over GST control) | 1.23 fold enrichment (6-mer frequency, TF over GST control) | 1.11 fold enrichment (6-mer frequency, TF over GST control) | 1.16 fold enrichment (6-mer frequency, TF over GST control) | 1.21 fold enrichment (6-mer frequency, TF over GST control) | 1.19 fold enrichment (6-mer frequency, TF over GST control) | 1.3 fold enrichment (6-mer frequency, TF over GST control) | 1.23 fold enrichment (6-mer frequency, TF over GST control)
